Screens deposited in PubChem by National Center for Advancing Translational Sciences (NCATS).
PK Bst – pyruvate kinase (B. stearothermophilus) modulation. purified pyruvate kinase, luminescence ATP production; ribose 5-phosphate activator present at AC10. Potency, µM. 1.2% of 51,000 active. AID 361; in the data active means potency below about 11 µM; inconclusive means mostly about 12 µM to 25 µM;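 the screen sought inhibitors and activators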;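 further: potency means the concentration at half of the fitted maximal effect; scaled between full activation by ribose 5 phosphate and full inhibition by luteolin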
HBB splicing – alters splicing of the hemoglobin beta chain; HBB splicing reporter cell assay, activation; EGFP reporter with mutant IVS2-654 intron; response scale: normalised to 500 nM splice-correcting PNA; Potency, µM (series often up to 46.1 µM), for the others: at the highest dose activation, actives largely listed as activators; 0.06% of 65,000 active; AID 925; further: potency means the concentration at half of the fitted maximal effect; 0% is about no effect
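HeLa cells stably expressing EGFP interrupted by mutant beta-globin intron 2 (IVS2-654), 500/well in 2% FCS. Treated with compound for 2 days at 37C. Splicing correction scored as total well GFP intensity (488 nm excitation, 500-520 nm emission); 500 nM antisense PNA served as control.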
UbGFP stabilizer – ubiquitin-GFP accumulation via proteasome inhibition; Ubiquitin-GFP reporter cells, proteasome inhibition, GFP fluorescence; response scale: untreated = 0%, 10 µM MG-132 = 100%; Potency, µM (highest dose often 45.9 µM), for the others: top-dose activation (GFP accumulation), usual class: activators; 67,000 tested, under 10 active; AID 526; active means well fitted activation curve with a large enough effect, not every such curve was filed as active; inconclusive means small, poorly fitted or top-dose-only effect, or another doubt; inactive means no such curve, though single readings can be large or run the other way; further: potency means the concentration at half of the fitted maximal effect
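Proteasome block read as GFP accumulation: ubiquitin(G76V)-GFP U2OS cells exposed to compound (2.9 nM–46 uM) for 4 hr at 37 C. Normalization used untreated cells as 0% and 10 uM MG-132 as 100%; concentration-response curves fitted.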
Epigenetic mod – epigenetic modulators derepressing GFP locus in mouse cells; mouse C127i GFP locus derepression, cytometry, 30 h; Potency, µM (highest dose often 46.1 µM), for inactives: at the top dose GFP derepression (activation); 0.09% of 68,000 active; AID 597; further: % of control where 0% means no effect
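Locus derepression in mouse mammary C127i cells whose integrated CMV-GFP reporter is normally silent; GFP expression after 30 h compound treatment was quantified by counting fluorescent cells.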
FLuc inh – firefly luciferase inhibition | purified firefly luciferase, luminescence, 8 min | 2.2% of 72,000 active | P08659 | AID 411 | Potency, µM (top dose mostly 57.1 µM), for the others: top-dose activity change, negative = inhibition, most hits filed as inhibitors; further: potency means the concentration at half of the fitted maximal effect; on the % scale 0 is the no-effect control and ±100 the full control effect; nearly all actives have a fitted effect of over 40% in size
Target sequence (P08659 whole entry, looked up): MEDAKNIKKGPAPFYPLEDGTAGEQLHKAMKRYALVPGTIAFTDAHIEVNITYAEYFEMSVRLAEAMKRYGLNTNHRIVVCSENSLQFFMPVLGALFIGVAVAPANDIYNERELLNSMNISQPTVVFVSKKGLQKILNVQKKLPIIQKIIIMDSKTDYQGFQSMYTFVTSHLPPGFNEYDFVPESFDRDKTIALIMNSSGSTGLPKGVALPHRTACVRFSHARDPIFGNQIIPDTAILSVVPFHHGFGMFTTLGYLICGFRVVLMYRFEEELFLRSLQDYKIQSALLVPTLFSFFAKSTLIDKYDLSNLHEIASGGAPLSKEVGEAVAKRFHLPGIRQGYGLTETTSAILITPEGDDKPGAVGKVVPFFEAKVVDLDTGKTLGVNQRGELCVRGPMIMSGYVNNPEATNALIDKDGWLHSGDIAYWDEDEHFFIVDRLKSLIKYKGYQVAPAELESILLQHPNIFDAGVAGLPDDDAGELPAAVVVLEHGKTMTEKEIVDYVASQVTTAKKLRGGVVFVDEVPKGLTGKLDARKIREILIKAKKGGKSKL
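Firefly luciferase (PKLight detection mix) with 10 uM ATP in pH 7.2 imidazole buffer (KCl, MgCl2, Tween 20, BSA). Compounds tested across a concentration series (qHTS). Luminescence read after 8 min at ambient temperature.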
Starred values were filed as active, the others as inactive; i = inactive; ? = inconclusive; nt = no result shown; [ ] = dose if it differs, or a comment. This is a sample that favours compounds with a hit; in the whole collection about 2.6% have one here. Unless noted, the call rests on the fitted dose curve; in most records, active means well fitted curve in the direction sought with a large enough effect; inconclusive means small, poorly fitted or top-dose-only effect, or another doubt; inactive means no such curve, though single readings can be large; an effect the other way counts as inactive or inconclusive.

SMILES	PK Bst	HBB splicing	UbGFP stabilizer	Epigenetic mod	FLuc inh
O=C(CSc1ccc(-c2nc3ccccc3[nH]2)cn1)N1CCN(C(=O)c2ccco2)CC1	i	-4%	3%	1%	20µM*
Cc1occc1C(=O)Nc1ccc(S(=O)(=O)N2CCN(C)CC2)cc1	>57	3%	-1%	3%	2%
CCOC(=O)CCN1C(=O)[C@H]2[C@H]3[C@H](O)[C@H](O)C/C(=N/OC[C@@H](O)COCc4ccco4)[C@H]3CC[C@@H]2C1=O	nt	2%[9.22 µM]	nt	nt	2%[11.4 µM]
CCC/C=C(\CCC)C(NP(=O)(c1ccccc1)c1ccccc1)c1ccc(C(F)(F)F)cc1 (centres undefined)	nt	0%	nt	nt	nt
Oc1ccc(Cl)cc1C=Nc1cnc2ccccc2c1	nt	3%[9.22 µM]	-5%[9.17 µM]	-7%[9.22 µM]	0%[11.4 µM]
O=C(O)CCc1ccc(-c2ccccc2)[nH]1	nt	2%[9.22 µM]	-4%[9.17 µM]	5%[9.22 µM]	1%[11.4 µM]
c1ccc(-c2ccc(-c3nc(-c4cccnc4)no3)cc2)cc1	nt	0%	-7%	2%	3.2µM*
COc1ccc(Br)cc1CNC(=O)C1CCCN(S(C)(=O)=O)C1 (centres undefined)	5.4*	-2%	7%	-2%	10µM*
CN(C)CN1CSC(=S)N(CN(C)C)C1	nt	1%[9.22 µM]	-5%[9.17 µM]	0%[9.22 µM]	0%[11.4 µM]
S=C(Nc1ccccn1)c1ccccn1	nt	0%[9.22 µM]	5%	4µM*	20µM*
Nc1[nH]c(=O)ncc1F	nt	-1%[20.6 µM]	6%[20.5 µM]	2%[20.6 µM]	9%[25.5 µM]
O=C(O)c1cc(-c2ccco2)nc2ccccc12	>57	0%	-4%	4%	-18%
CC(=NCc1ccco1)c1c(C)[nH]n(-c2nc3ccccc3s2)c1=O	nt	-1%	8%	1%	2µM*
CC(=O)N1CC2(CC2)CC1c1ccccc1 (centres undefined)	nt	2%	nt	nt	nt
OC[C@H](S)CS	nt	2%[9.22 µM]	4%[9.17 µM]	3.2µM*	-3%[11.4 µM]
N#Cc1cc(-c2ccccc2)oc1NC(=O)c1ccco1	nt	1%	5%	-3%	25µM*
Cc1ccc(/C=N/c2sc3c(c2C#N)CCC3)s1	4.3*	-1%	-5%	0%	1.6µM*
CS(=O)(=O)c1ccc2nc(NC(=O)c3ccco3)sc2c1	nt	0%	3%	nt	4µM*
COc1ccc(Cn2c(C3CC3)nc3ccc(NC(=O)C4CC4)cc3c2=O)cc1	nt	0%[57.5 µM]	3%	1%	16µM*
CCOc1ccc(-c2nnc(N)o2)cc1	nt	1%	0%	1%	-14%
CN(CC(=O)O)CC(=O)O	nt	1%[9.22 µM]	-5%[9.17 µM]	6%[9.22 µM]	1%[11.4 µM]
CCNc1ncc2ncc(=O)n(C)c2n1	nt	0%	5%	4%[9.22 µM]	2%[11.4 µM]
CCCOc1ccc(-c2nc(C#N)c(N3CCN(C)CC3)o2)cc1	7.3*	4%[0.369 µM]	2%	2%	-3%
O=C(Nc1nnc(CCN2CCCCC2)s1)C1CCCCC1	>57	0%	3%	3%	-12%
CC(C)(c1cc(Br)c(O)c(Br)c1)c1cc(Br)c(O)c(Br)c1	nt	-1%	nt	nt	nt
SMILES	PK Bst	HBB splicing	UbGFP stabilizer	Epigenetic mod	FLuc inh
Cc1cccc(Nc2nnc(SCc3cn4ccsc4n3)s2)c1	>57	-1%	1%	-1%	32µM*
O=c1cnn(-c2ccccc2)c(-c2ccccc2)c1	nt	1%	-4%	0%	13µM*
Cc1cc2ncc(C(=O)Nc3ccccc3)c(C)n2n1	>57	0%	-2%	2%	1%
O=C(Nc1ccc(N2CCCC2)cc1)c1ccc(Br)o1	nt	-1%[0.0738 µM]	-9%[9.17 µM]	-2%	2.5µM*
O=C(Nc1ccc(N2CCCC2)c(Cl)c1)c1ccco1	nt	0%[0.0738 µM]	5%[9.17 µM]	-2%	5µM*
Cc1ccc(/C=N/c2sc3c(c2C#N)CCCCC3)o1	>57	1%[57.5 µM]	-3%	-1%	1%
COC(=O)c1sc2nc3c(cc2c1N)COC(C)(C)C3	nt	-1%[9.22 µM]	-4%	2%	13µM*
COc1cc(O)c2c(O)c3c(c4c2c1[C@@]1(C4)C(C)=CCCC1(C)C)[C@H](O)[C@@]1(O)CC(=O)C(C(N)=O)=C(O)[C@]1(O)C3=O	nt	3%[9.22 µM]	-4%[9.17 µM]	-4%[9.22 µM]	-2%[11.4 µM]
COc1ccc(C(=O)N=c2nc3ccccn3s2)cc1	0.68*	0%[57.5 µM]	0%	2%	0.5µM*
Cc1ccc(O)c(N=CC2=C(O)c3ccccc3C2=O)c1	nt	1%	7%	-2%	25µM*
O=C(COC(=O)c1cccc(NC(=O)c2ccco2)c1)c1ccc(Br)cc1	nt	-1%[0.0738 µM]	2%[9.17 µM]	-4%	2.5µM*
O=C(c1ccco1)N1CCC2(CC1)CN(c1cccc(-c3ccccc3)c1)C2	nt	3%	-5%	0%[9.22 µM]	-4%[11.4 µM]
Cc1nc2c(ccc3nc(NC(=O)c4ccc5c(c4)OCCO5)sc32)s1	0.29*	0%	-8%	3%	0.79µM*
O=C(O)CNC(=O)c1ccccc1O	nt	1%[9.22 µM]	-1%[9.17 µM]	-7%[9.22 µM]	2%[11.4 µM]
CCOC(=O)c1ccc2nc(NC(=O)c3cccs3)sc2c1	i	0%[57.5 µM]	2%	3%	7.9µM*
CCOC(=O)C1CCCN(C(=O)c2cc(Nc3ccc(OC)c(OC)c3)nc3ccccc23)C1 (centres undefined)	i	-3%	17%	2%	16µM*
CCc1nnc(NC(=O)CSc2nc3c(cc2C#N)CCCC3)s1	nt	0%	7%	2%	?
C=CC(=O)OCCCC	nt	1%	nt	nt	nt
Cn1cc(-c2nc3cnc(Oc4ccccc4)nc3n(C)c2=O)c2ccccc21	nt	-2%	-5%	5%[9.22 µM]	0%[11.4 µM]
Cc1csc(NC(=O)CCn2c(=O)sc3ccccc32)n1	>57	-3%	-6%	0%	-14%
Brc1ccc(-c2cnc(-c3cccs3)o2)cc1	1.3*	nt	4%	0%	?
O=C(Nc1ccccc1)Nc1ccccn1	nt	-2%	5%	6%	-25%
CCOC(=O)c1c(C)nc(-c2ccccc2)nc1N	i	-3%	-4%	0%	25µM*
N#Cc1nc(-c2ccc(OCc3ccccc3)cc2)oc1NCCCn1ccnc1	4.3*	4%[0.369 µM]	-2%	3%	1%
CCOc1cc(C(=O)Nc2cc(C)on2)cc(OCC)c1OCC	>57	-1%	4%	3%	-1%
SMILES	PK Bst	HBB splicing	UbGFP stabilizer	Epigenetic mod	FLuc inh
COc1ncc2nc(CCc3ccccc3)c(=O)n(Cc3cccs3)c2n1	nt	0%	12%	5%[9.22 µM]	0%[11.4 µM]
COc1cccc(OC)c1C(=O)Nc1ccc2c(c1)OCCO2	nt	-4%	3%	-2%	-5%
COc1ncc2nc(-c3ccccc3)c(=O)n(CCC#N)c2n1	nt	1%	3%	2%[9.22 µM]	-5%[11.4 µM]
Cc1ccc(S(=O)(=O)N2CCC(C(=O)NCCCN3CCCCCC3)CC2)cc1	10*	1%[57.5 µM]	1%	4%	-1%
COc1ccc(NC(=O)Nc2nnc(N3CCCCC3C)s2)cc1OC (centres undefined)	nt	-1%	-11%	nt	16µM*
Cc1ccnc(NC(=O)CCC(=O)N(CC(=O)NC(C)(C)C)C2CCCC2)c1	>57	nt	1%	0%	3%
